The results in this text go back to PubChem BioAssay (NCI).

The structures appear in SMILES notation. This is part of a sample that, as a whole, favours compounds with a hit. Of some 83,000 tested, about 20% had one in any assay.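 For each line, cells grew in 96-well plates with the test compound present at a single concentration for 48 hours.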 Unmarked numbers belong to inactive results. The source made the active and inactive calls. Rule for the calls: active = growth percent below 10; inactive = the rest.

Common to all, as to test: NCI-60 one-dose screen, 48 h (100 = growth as untreated, 0 = no growth, -100 = all killed)
Common to all, as to conditions: 10 µM unless noted

For assay [1], the system named is DU-145 prostate.
The subject of assay [2] is K-562 leukemia.
The subject of assay [3] is MALME-3M melanoma.
Assay [4] deals with MDA-MB-231 breast.
Assay [5] relates to RXF 393 renal.
Assay [6] deals with SF-268 CNS.
For assay [7], the system named is SF-295 CNS.
The subject of assay [8] is SF-539 CNS.
The test system of assay [9] is UACC-257 melanoma.
The subject of assay [10] is M14 melanoma.
Assay [11] deals with HCT-15 colon.
Assay [12] has as its system HT29 colon.
Assay [13] relates to SNB-75 CNS.
The subject of assay [14] is SNB-19 CNS.
In assay [15] the test system is U251 CNS.
The test system of assay [16] is PC-3 prostate.
Assay [17] concerns UACC-62 melanoma.
In assay [18] the test system is LOX IMVI melanoma.
In assay [19] the test system is SK-MEL-28 melanoma.
In assay [20] the test system is SK-MEL-5 melanoma.

Regarding `O=S(=O)(Nc1ccc(NS(=O)(=O)c2ccccc2)c(Cl)c1)c1ccccc1`, the growth in assay [1] is 109%; in assay [2], 95.4%; in assay [3], 103%; in [4] it was 104%; in assay [5], 108%; in assay [6], 101%. Moreover, the growth in assay [7] is 94.6%; in assay [8], 105%; in assay [9], 103%; in assay [10] it was 101%; in assay [11], 110%; in [12], 107%. The growth in assay [13] was 84.9%; in assay [14], 112%; in assay [15], 105%; in assay [16], 88.7%; in assay [17] it was 88.8%; in assay [18], 106%. Also, in assay [19], the growth was 107%.

As to `Cn1cc(-c2nonc2-c2c[nH]c3ccccc23)c2cccnc21`, the growth in [1] was 67.7%; in [2] it was 12.7%; in [3], 50.5%; in assay [4], 59.6%; in assay [5], 36.1%; in [6], 56.5%. Further, the growth was 51.4% in assay [7]; 41.9% in assay [8]; 55% in assay [9]; 21.2% in [10]; 23.5% in [11]; 12.4% in assay [12]. For the same compound, the growth in assay [13] was 21.2%; in assay [14] it was 46.4%; in [15], 26%; in assay [20] it was 26.3%; in assay [17], 41.5%; in assay [18], 43%. In addition, in assay [19], the growth was 61.5%.

For `COc1ccc2nc(NC(=O)CSc3nnc4n3S(=O)(=O)c3ccccc3N4c3ccccc3)sc2c1`, the growth was 99.3% in assay [1]; 113% in assay [2]; 89.7% in assay [3]; 77.7% in assay [4]; 23% in assay [5]; 71.9% in assay [6]. For the same compound, the growth is 73.2% in assay [7]; 94.3% in [8]; 103% in assay [9]; 100% in [10]; 93.7% in assay [11]; 102% in assay [12]. Further, the growth in assay [13] was 77.5%; in [14], 97.2%; in assay [15] it was 94.9%; in [20] it was 99.1%; in [17] it was 82.6%; in assay [18], 85.5%. In addition, the growth in [19] was 109%.

In the case of `O=C(CN1C(=O)/C(=C/c2ccc(Cl)cc2)SC1=S)NCCCN1CCOCC1`, the growth is 102% in [1]; 94.2% in assay [2]; 90.7% in assay [3]; 99.3% in assay [4]; 105% in [5]; 93.6% in assay [6]. Moreover, the growth in [7] is 93.2%; in [8], 92.8%; in assay [9] it was 101%; in [10] it was 113%; in assay [11], 93.1%; in assay [12], 114%. Further, the growth was 92.8% in [13]; 97.9% in assay [14]; 98.4% in [15]; 95.7% in assay [20]; 97% in assay [17]; 90.5% in assay [18]. In addition, in assay [19], the growth was 101%.

As to `COc1ccc(-c2nc3cc(C(=O)Nc4cc(OC)c(OC)c(OC)c4)ccc3n2C2CCCCC2)cc1`, the growth was 103% in assay [1]; 76.1% in assay [2]; 95.6% in assay [3]; 88.6% in assay [4]; 103% in [5]; 100% in assay [6]. Also, the growth is 104% in [7]; 88.6% in assay [8]; 100% in [9]; 96% in assay [10]; 80.2% in assay [11]; 102% in assay [12]. Further, the growth in assay [13] was 82%; in [14], 98.1%; in assay [15], 96.6%; in [20], 77.8%; in assay [17], 80.2%; in assay [18], 95.5%. Moreover, the growth in assay [19] was 97%.

For the compound `O=C1c2ccccc2C(=O)c2c(N=Nc3[nH]c(=S)[nH]c3O)cccc21`, the growth is 16.3% in assay [1]; 9.57% (active) in assay [2]; 45.4% in assay [3]; 40.3% in [4]; -22.4% (active) in [5]; 32.1% in [6]. In addition, the growth in assay [7] was 7.45% (active); in assay [8] it was -32.3% (active); in assay [9] it was 56.9%; in [10] it was -15.8% (active); in assay [11] it was 23.2%; in assay [12], 9.93% (active). Further, the growth in [13] was -20.2% (active); in [14] it was 28.9%; in [15], 12.8%; in assay [20], 13.8%; in assay [17], 32.5%; in assay [18], 34.1%. In assay [19], the growth is 52%.

As to `CNC(=O)c1cc(Oc2ccc(NC(=O)Nc3ccc(Cl)c(OC(F)(F)F)c3)c(F)c2)ccn1`, the growth in [1] is 56.7%; in assay [2] it was 6.83% (active); in assay [3], 1.66% (active); in [4], 35.3%; in assay [5] it was 82.3%; in assay [6], 45.2%. The growth is 21.3% in assay [7]; 50.6% in assay [8]; 1.86% (active) in assay [9]; 4.35% (active) in assay [10]; 28.8% in assay [11]; 14% in assay [12]. Further, the growth is 83% in [13]; 30.3% in assay [14]; 32.3% in assay [15]; 22.1% in assay [16]; 5.13% (active) in assay [17]; 17.2% in assay [18]. The growth in assay [19] was 13.7%.
